This note sets out measurements from PubChem BioAssay AID1626 (SRMLSC, 2009).

About 2,000 (0.91%) of roughly 220,000 compounds were called active. Not shown: some 2% with an inconclusive outcome. Rule as the data show it: inconclusive = inhibition above about 80% without an active follow-up result; inactive = below that; test concentration not stated here. The list is a sample of the results. Potency and affinity values are given separately.

The nature of this assay: M. tuberculosis H37Rv growth inhibitors, H37Rv strain (AID 1626).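 Also: bacteria incubated seven days before Alamar blue readout; 0% = bacteria only wells and 100% = bacteria with antibiotic wells.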 As to conditions: active compounds read high, concentration not given here.
As for `COc1cccc(C(=O)Nc2c(F)c(F)c(F)c(F)c2F)c1`, the inhibition was 0.52% (inactive).
For `COc1cc(OC)cc(C(=O)Nc2ccc(-c3nc4ccccc4o3)cc2)c1` the value was 16% (inactive).
Regarding `CC(=O)Nc1nc(-c2ccccc2)c(-c2ccccc2)o1`, the inhibition is 56.4% (inactive).
As for `CCOC(=O)C(=O)Nc1nc(-c2ccccc2)c(-c2ccccc2)o1`, the inhibition is -0.88% (inactive).
Take `COc1cc(OC)cc(C(=O)Nc2ccc(-c3nc4ccccc4o3)c(O)c2)c1`: the inhibition is 66.5% (inactive).
For `COc1cccc(C(=O)Nc2ccccc2)c1` the value was -3.26% (inactive); for `CCCCCCN1C=C/C(=C\C=C(C#N)C#N)c2ccccc21`, 34.9% (inactive).
For `COc1ccccc1NC(=S)N(CCCN(C)C)Cc1cc2cc3c(cc2[nH]c1=O)OCO3` the value was -2.36% (inactive); for `CCOC(=O)CN1CC23C=CC(O2)C(C(=O)Nc2ccc(F)c(C)c2)C3C1=O` (stereo not drawn), -11.9% (inactive); for `CCCCNC(=O)COC(=O)c1ccc(C)c(NC(=O)c2ccco2)c1`, -7% (inactive).
For `CCN1CCN(C(=O)C(=O)c2c(C)[nH]c3ccccc23)CC1` the value was 0.56% (inactive).
As to `O=C(CSc1nnc(CCCN2C(=O)c3cccc4cccc(c34)C2=O)n1-c1ccccc1)N1CCN(CCO)CC1`, the inhibition is -10.9% (inactive).
Next, `O=C1Nc2cc(Cl)cnc2N2CCCC12` (stereo not drawn): 2.46% (inactive).
As to `CCN(CC)CCCNC(=O)Cn1nc([N+](=O)[O-])c(Cl)c1C`, the inhibition is -1.51% (inactive).
For the compound `CC1CCN(C(=O)c2ccc(CNc3c(N4CCCC4)c(=O)c3=O)cc2)CC1`, the inhibition was 78.3% (inactive).
Consider `Cc1cccc(N2CCN(C(=O)c3ccc(CNc4c(N5CCC(C)CC5)c(=O)c4=O)cc3)CC2)c1C`, for which the inhibition was 73.1% (inactive).
For `Cc1ccc(CNC(=O)c2ccc(CNc3c(N4CCCC4)c(=O)c3=O)cc2)cc1` the value was 8.62% (inactive); for `CC1CCN(c2c(NCc3ccc(C(=O)N4c5ccccc5CC4C)cc3)c(=O)c2=O)CC1` (stereo not drawn), 7.17% (inactive).
On to `CCOC(=O)C1CCCN(C(=O)c2ccc(CNc3c(N4CCC(C)CC4)c(=O)c3=O)cc2)C1` (stereo not drawn), for which the inhibition was 0.97% (inactive).
Turning to `O=C(NCc1ccccc1)c1ccc(CNc2c(N3CCCC3)c(=O)c2=O)cc1`, the inhibition is 3.31% (inactive).
Next, `O=[N+]([O-])c1ccc(N2CCC(O)CC2)nc1`: -4.33% (inactive); `O=c1oc2ccccc2c(NCCO)c1[N+](=O)[O-]`: 0.19% (inactive); `Cc1cc(C)cc(NC(=O)C2CCCC2)c1`: -9.17% (inactive).
For `NC(=O)C1CCN(c2nc(-c3ccccc3)nc3c2oc2ccccc23)CC1` the value was 0.65% (inactive); for `O=C(O)C1CCN(c2nc(-c3ccccc3)nc3c2oc2ccccc23)CC1`, 2.63% (inactive).
Take `CCOC(=O)C1CCN(c2nc(-c3ccccc3)nc3c2oc2ccccc23)CC1`: the inhibition was 25.5% (inactive).
For `OCCN(CCO)c1nc(-c2ccccc2)nc2c1oc1ccccc12`, the inhibition was 0.94% (inactive).
For `COc1ccc(NC(=S)NCc2ccc(S(N)(=O)=O)cc2)c(OC)c1` the value was 6.58% (inactive); for `O=C(NC1CCCC1)C(c1ccc(N2CCOCC2)cc1)N(Cc1ccccc1)C(=O)c1ccco1` (stereo not drawn), -11.4% (inactive); for `O=c1c(C(c2ccccc2)c2c(O)nc3n(c2=O)CCCS3)c(O)nc2n1CCCS2`, 7.37% (inactive).
For `Cc1cc(C)c(S(=O)(=O)N2CCC(C(=O)NCc3ccc(Cl)cc3Cl)CC2)c(C)c1` the value was 4.79% (inactive); for `O=S(=O)(c1ccccc1Br)N1CCC(O)(c2cccnc2)CC1`, -4.98% (inactive).
As for `CCOc1ccccc1NC(=O)C1CCCN(S(=O)(=O)c2ccc(OC)c(C)c2)C1` (stereo not drawn), the inhibition was -3.35% (inactive).
Consider `O=C(Nc1ccccc1)Nc1nnc(-c2ccccc2)o1`, for which the inhibition was 6.54% (inactive).
Regarding `O=C(Nc1ccc(F)cc1)Nc1nnc(-c2ccccc2)o1`, the inhibition is -7.42% (inactive).
Regarding `O=C(Nc1ccccc1)c1nc2ccccc2s1`, the inhibition is 27.8% (inactive).
For `NC(=O)c1oc2ccccc2c1NC(=O)c1nc2ccccc2s1` the value was -3.12% (inactive).
Regarding `O=C(Nc1nnc(-c2cccnc2)o1)c1ccccc1Cl`, the inhibition was 4.74% (inactive).
`O=C(Nc1nnc(-c2ccccc2)o1)Nc1ccc(F)cc1F`: the inhibition was 7.77% (inactive).
Next, `COc1ccc(CNC(=O)c2cnccn2)cc1`: -0.78% (inactive); `COc1ccc(CCNC(=O)C2CCC(CNc3c(N4CCCC4)c(=O)c3=O)CC2)cc1OC` (stereo not drawn): -2.59% (inactive); `COC(=O)[C@@H]1CCCN1Cc1c(C(=O)N2CCOCC2)nc2c(C)cccn12`: -6.22% (inactive).
Take `O=C(COc1ncnc2sccc12)N1CCN(C(=O)c2ccco2)CC1`: the inhibition is -7.61% (inactive).
For the compound `O=c1c2ccccc2c(C=NCCCN2CCOCC2)c(O)n1Cc1ccc2c(c1)OCO2`, the inhibition was 4.72% (inactive).
For `CC1(C)CC(N=Cc2c(O)n(Cc3ccc4c(c3)OCO4)c(=O)c3ccccc23)CC(C)(C)N1` the value was 15% (inactive); for `O=C(c1ccccc1-n1cccc1)N1N=C(C(F)F)CC1(O)C(F)F` (stereo not drawn), -5.84% (inactive).
Next, `Cc1ccc2occ(/C=N/NC(N)=S)c(=O)c2c1`: -2.35% (inactive); `COc1ccc(C(=O)/C=C2\Sc3ccccc3N2C)cc1`: -4.42% (inactive).
Take `COc1cc(OC)cc(C(=O)/C=C2\Sc3ccccc3N2C)c1`: the inhibition is -9.58% (inactive).
Consider `COc1ccc(CNC(=O)COC(=O)c2cncc(Br)c2)cc1`, for which the inhibition was -4.32% (inactive).
For `Cc1nc2cc(O)ccc2n1C`, the inhibition was -5.57% (inactive).
For `COc1ccc(CNC(=O)c2cc(-c3ccncc3)nc3c(C)cc(C)cc23)cc1OC` the value was 6.31% (inactive); for `Cc1ccc(-c2cc(C(=O)Nc3cc(C)on3)c3ccccc3n2)cc1`, 6.46% (inactive); for `COc1cccc(NC(=O)c2cc(-c3cccnc3)nc3c(Cl)cccc23)c1`, -0.99% (inactive).
For `Cc1cc(NC(=O)c2cc(-c3cccnc3)nc3c(C)c(C)ccc23)no1`, the inhibition was 13.3% (inactive).
Next, `COc1ccc(N(C(C)C(=O)Nc2cccnc2)S(C)(=O)=O)cc1` (stereo not drawn): -6.21% (inactive); `Cc1cc(C)c2nc(N3CCC(C(=O)N4CCN(C(=O)c5ccco5)CC4)CC3)sc2c1`: -2.47% (inactive).
For `O=C(NCc1cccc(Cl)c1)c1cc(COc2ccc3ncccc3c2)on1` the value was 58.2% (inactive).
Next, `COc1ccc(-n2nnc3c(=O)n(Cc4cccc(C)c4)cnc32)cc1`: -11.3% (inactive); `CCOC(=O)C(C)Sc1ncc(-c2ccccc2)cn1` (stereo not drawn): -6.07% (inactive).
For `CCOC(=O)C(C)Sc1ncc(OC)c(Sc2ccc(Cl)cc2)n1` (stereo not drawn), the inhibition is 7.19% (inactive).
Next, `CCCOC(=O)CSc1nnc(-c2ccccc2Cl)o1`: 42.3% (inactive); `CCOC(=O)CSc1nnc(-c2cccc(Cl)c2)n1CC`: -1.18% (inactive).
For `COc1ccccc1-c1nnc(SCC(=O)OC(C)C)o1` the value was 58.4% (inactive); for `CCSc1nnc(-c2ccc(Cl)cc2Cl)o1`, 4.11% (inactive); for `CCOC(=O)CSc1ncc(-c2ccccc2)cn1`, 15% (inactive).
Next, `CC(C)OC(=O)CSc1nnc(-c2ccc(Cl)cc2Cl)n1N`: -12.6% (inactive); `O=C(CN1C(=O)c2cccc3cccc1c23)Nc1ccc(S(=O)(=O)Nc2nccs2)cc1`: -0.34% (inactive); `COC(=O)c1ccc(/C=N/OCC(=O)NC2CCCC(C)C2C)cc1` (stereo not drawn): 10.8% (inactive).
On to `O=C(CSc1nc(-c2ccccc2)cs1)NCc1ccco1`, for which the inhibition was 3.71% (inactive).
Take `COc1ccc(CC(=O)NC(C)(C)CC(C)=O)cc1OC`: the inhibition was 6.3% (inactive).
As to `CSc1ccc(-c2nnn(Cc3ccc(C)cc3)n2)cc1`, the inhibition was -7.23% (inactive).
As to `C=CCSc1nc(-c2ccc(OC)cc2)c(C#N)c(=O)n1CC=C`, the inhibition was 15.4% (inactive).
Turning to `COc1ccc(/C=C/C(=O)NCC(=O)n2nc(C)cc2C)cc1`, the inhibition is -7.73% (inactive).
Take `COc1ccc2[nH]c(=O)c(CN(C)C(=O)C3CCCCC3)cc2c1`: the inhibition was 4.58% (inactive).
Next, `O=C1NC(=O)C2C1C(c1cccs1)NN2Cc1ccccc1` (stereo not drawn): 3.37% (inactive); `Cc1nn(CCC#N)c(NC(=O)c2ccc(Cl)cc2)c1P(=O)(Nc1ccc([N+](=O)[O-])cc1)N1CCOCC1` (stereo not drawn): -25.7% (inactive); `COc1ccc(-c2c(=O)n(OCc3ccccc3[N+](=O)[O-])c3ccccc3[n+]2[O-])c(OC)c1`: 2.69% (inactive).
On to `CCCNCc1cc(OC)c(OCc2ccccc2)cc1Br`, for which the inhibition was 6.93% (inactive).
Turning to `Cc1nn2c(N3CCN(C4CCCC4)CC3)cc(C(C)(C)C)nc2c1-c1ccccc1`, the inhibition is 8.34% (inactive).
For `Cc1cc(N2CCN(Cc3ccccc3)CC2)n2nc(C)c(-c3ccccc3)c2n1` the value was -3.83% (inactive); for `CCN1CCN(c2cc(C(C)C)nc3c(-c4ccccc4)c(C)nn23)CC1`, 11.2% (inactive); for `Cc1nn2c(N3CCN(C(=O)c4ccco4)CC3)cc(C(C)(C)C)nc2c1-c1ccccc1`, 32.7% (inactive).
Next, `O=C(CCc1ccccc1)NC1CCSC1=O` (stereo not drawn): -9.93% (inactive); `NC1=NC[C@@H](Cc2ccc(O)cc2)N1CC1CCCCC1`: -0.61% (inactive).
For `NC1=NC[C@H](c2ccccc2)N1CCCCC1CCCCC1` the value was 52.1% (inactive).
On to `NC1=NC[C@@H](Cc2ccc(O)cc2)N1CCc1cc(C(F)(F)F)cc(C(F)(F)F)c1`, for which the inhibition is 11.5% (inactive).
As for `NC1=NC[C@H](Cc2ccc(O)cc2)N1CC1CCCCC1`, the inhibition is -3.49% (inactive).
Next, `NC1=NC[C@H](Cc2ccccc2)N1CC1CCCCC1`: -8.5% (inactive).
With `FC(F)(F)c1cc(CCN2C(=S)NC[C@@H]2CC2CCCCC2)cc(C(F)(F)F)c1`, the inhibition was -1.6% (inactive).
For `CCCCN1C(N)=NC[C@@H]1Cc1ccc(O)cc1`, the inhibition is -2.68% (inactive).
For `NC1=NC[C@@H](Cc2ccc(O)cc2)N1CCC12CC3CC(CC(C3)C1)C2` the value was 20.2% (inactive); for `COC(=O)c1ccc(COc2ccccc2/C=C(\C#N)C(=O)NC(C)C)cc1`, 4.92% (inactive).

Usually inhibition stands for the drop in the measured response relative to a control, in per cent.
